Compounds with a hit are over-represented: about 1.6% of the library has one in this group of screens.
PERK inhibitor = block of dimerizer-induced PERK translation repression, primary screen, PERK inhibitor project, CHO PERK-DD cells, SEAP luminescence, HTS; Eukaryotic translation initiation factor 2-alpha kinase 3 (Homo sapiens), Q9NZJ5; CHO PERK-DD fusion, SEAP luminescence translation reporter; inhibition, % at 5.6 µM; 220,000 compounds, 0.17% hits;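 active means inhibition above the mean inhibition of all tested compounds plus 3 SD, set separately per screening campaign, cut at about 2.9% in these data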;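 further: PERK kinase domain activated by AP20187 dimerizer at 100 nM; 0% = DMSO with dimerizer and 100% = rapamycin at 8.4 µM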
PABP1 MLLE inh = inhibitors of PABP1 MLLE–PAM2 peptide binding, primary screen, biochemical, fluorescence polarization, FITC-PAM2, GST-MLLE. Polyadenylate-binding protein 1 (Homo sapiens), P11940. inhibition, % at 20 µM. 360,000 compounds, 0.36% hits. AID 588489, 2011; in the data active means inhibition above about 35%, passing the limit was not always enough;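 further: plate controls were DMSO wells with GST-MLLE for no effect and wells lacking GST-MLLE protein for full effect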
PABP FP inh = PABP poly(A) RNA binding inhibitors, primary screen, biochemical, fluorescence polarization, uHTS; AID 2014, 2009; Polyadenylate-binding protein 1 (Homo sapiens), P11940; calls only at 35 µM; 290,000 compounds, 1% hits;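 further: calls also rest on retests at 20 µM and on dose response follow-up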
eIF4H FP inh = human eIF4H binding inhibitors, primary screen, translation initiation inhibitor project, biochemical, uHTS, fluorescence polarization | Eukaryotic translation initiation factor 4H (Homo sapiens), Q15056 | eIF4H fluorescence polarization binding assay | inhibition, % at 35 µM | AID 2012, 2009 | 290,000 compounds, 0.94% hits;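 further: calls also rest on retests at 20 µM and on dose response follow-up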
eIF4E 4G PPI = eIF4E–eIF4G protein interaction inhibitors, primary screen, biochemical, uHTS, TR-FRET, eIF4GI fragment. TR-FRET eIF4E-eIF4GI(517-606) binding, 2 h. 220,000 compounds, 0.37% hits. Eukaryotic translation initiation factor 4E (Mus musculus) + Eukaryotic translation …. inhibition, % at 21.7 µM. AID 782, 2007;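 active means inhibition above about 30%, limit read from the data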;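 further: 0% = full FRET control wells and 100% = background wells lacking eIF4GI fragment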
* hit, by the source's call; i = inactive; . = not tested or not shown; + = active, no number. Unless noted, how the calls were made is not given here.

SMILES	PERK inhibitor	PABP1 MLLE inh	PABP FP inh	eIF4H FP inh	eIF4E 4G PPI
C=C(C)C(=O)Nc1cccc(C2=NOC3(C2)C[C@@H](C(N)=O)N(C(=O)C2(C)CC2)C3)c1 (some centres undefined)	.	2.7	+	99.6*	13.4
Cc1cccc(NC(=O)CSc2nc(N)cc(N)n2)c1	0.4	-8.4	i	1.1	-1.4
N#C/C(=N\Nc1ccc(S(=O)(=O)N2CCCCCC2)cc1)C(N)=S	0.0	42.5*	i	-0.3	-3.5
O=C1Nc2ccccc2SC1=Cc1ccccc1	.	31.8	.	.	.
O=C(NCc1ccccc1)c1ccc2nc(-c3ccco3)c(-c3ccco3)nc2c1	0.1	18.5	+	107.6*	13.1
Cc1cc(C)cc(CSCC(=O)NN=C2CCCCCC2)c1	1.0	-4.7	i	-1.4	2.1
N#CCSc1nnc(CNc2ccc(F)cc2)o1	1.3	48.1*	+	111.0*	4.0
CSCCC(NC(=O)CCNC(=O)c1ccccc1Cl)c1nc2ccccc2[nH]1 (centres undefined)	.	3.2	.	.	.
Cc1cccc2c(N=Nc3ccccc3)c(O)[nH]c12	.	-19.1	+	95.1*	.
Cc1cc(C)n(CCc2nc(-c3cccs3)cs2)n1	0.7	16.3	i	1.9	-1.1
CC(=O)N1C[C@H]2CON(C)[C@H]2C[C@H]1c1cccc(-c2cc(Cl)cc(Cl)c2)c1	.	6.4	.	.	.
COc1ccc(C(=O)Nc2nnc(CC(=O)N/N=C/c3ccc(O)cc3O)s2)cc1	.	-43.7	i	75.8*	.
O=C(O)CNC(=O)CC1S/C(=N/N=C2\CSC(=O)N2)NC1=O (centres undefined)	1.0	41.9*	i	14.5	-9.5
Cc1ccc(SCc2cc(=O)c3c(=O)n(-c4ccccc4)[nH]c3[nH]2)cc1	1.8	17.3	+	92.7	5.5
COc1ccccc1OCC(=O)NNC(=O)CCCC(=O)NNC(=O)COc1ccccc1OC	.	9.1	i	-2.7	.
S=c1[nH]nc(NCCCN2CCOCC2)s1	1.0	4.3	i	-10.2	42.1*
CC(=O)c1cccc(NC(=O)CN2C(=O)C(=O)N(Cc3ccco3)C2=O)c1	.	1.9	.	.	.
Cc1cccc(/C=C/C(=O)c2ccc(NC3=NCCCS3)cc2)c1	0.1	-22.9	i	-18.5	2.8
O=C(COC(=O)CCc1nc2ccccc2c(=O)[nH]1)Nc1ccccc1OC(F)F	.	-9.6	.	.	.
O=C1NN(c2ccccc2)C(=O)/C1=C\c1cccc(OC(=O)c2cccs2)c1	0.0	13.2	i	9.3	2.1
CC(C)c1ccc(/C=C/C(=O)NC(=S)Nc2ccc(CN3CCOCC3)cc2)cc1	0.5	22.4	i	-2.5	13.9
Cc1ccc(N(CC(N)=O)C2SC(=O)N(C)C2=O)cc1 (centres undefined)	-0.1	29.6	i	-4.5	1.0
Cc1cccc(Nc2nnc(SCC3CCCCO3)s2)c1C (centres undefined)	0.3	9.1	i	1.8*	7.4
Nc1ccc(O)cc1C(=O)OCC(=O)C12CC3CC(CC(C3)C1)C2	0.6	-23.0	+	68.2*	.
Cc1cc(O)ccc1N/C=C1\CCCC1=O	1.0	-19.6	i	81.1*	0.0
SMILES	PERK inhibitor	PABP1 MLLE inh	PABP FP inh	eIF4H FP inh	eIF4E 4G PPI
CCc1nc2c(OCc3cc(Cl)cc(Cl)c3)cccn2c1N(C)C(=O)c1ccc(OC)cc1	.	-2.0	.	.	.
O=C(CCNS(=O)(=O)c1cccs1)N1CCCCCC1	0.3	-1.6	i	-5.1	38.0*
Cc1c(C(=O)OCC(=O)N2CCC(C)CC2)oc2ccccc12	.	12.1	.	.	.
CN1CCN(S(=O)(=O)c2ccc(NC(=S)NC(=O)C(C)(C)C)cc2)CC1	-0.3	40.2*	i	-2.6	1.9
COC(=O)C(Cc1ccc(O)cc1)NC(=O)CCc1nc2ccccc2s1 (centres undefined)	.	1.8	i	-2.9	.
O=C(Nc1ccc2c(c1)nc1n2CCN(C2CCCCC2)C1)c1ccco1	1.9	-29.4	i	93.8*	0.4
Cc1ccnc(SC2CC(=O)N(c3ccc([N+](=O)[O-])cc3)C2=O)n1 (centres undefined)	.	39.1*	i	-5.5	.

Source: PubChem
